From the supplement of paper PMC4466140

target: SpBzz1-D2; assay: SPOT peptide array binding signal intensity (averaged, normalized) (arbitrary units (background-subtracted, floor 0; scale differs between SH3 domains)); higher = stronger binding of the SH3 domain to the peptide
Summary of the method: (§1)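 Detection of bound protein relied on anti-GST antibody, an HRP anti-mouse secondary and luminol, with imaging and quantification in Genespotter. The bound protein was GST-fused SH3 domains from four yeast species, incubated at 10 μg/ml overnight at 4°C in TBS-based blocking buffer on cellulose membranes carrying synthetic 15-mer peptides with cysteines replaced by serines. Binding signal is normalized, background-subtracted spot intensity averaged over replicates, in arbitrary units that differ between domains.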

Binder | SPOT peptide array binding signal intensity
APERAVPILPPRNNV | ≤ 0
EAEEAAPQLPSRSSA | ≤ 0

target: SpCyk3; assay: as above
Summary of the method: as §1

Binder | SPOT peptide array binding signal intensity
APERAVPILPPRNNV | 13
EAEEAAPQLPSRSSA | 1

target: SpHof1; assay: as above
Summary of the method: as §1

Binder | SPOT peptide array binding signal intensity
APERAVPILPPRNNV | 3
EAEEAAPQLPSRSSA | 0.5

target: SpHof1-2; assay: as above
Summary of the method: as §1

Binder | SPOT peptide array binding signal intensity
APERAVPILPPRNNV | 8
EAEEAAPQLPSRSSA | 3.5

target: SpHof1-3; assay: as above
Summary of the method: as §1

Binder | SPOT peptide array binding signal intensity
APERAVPILPPRNNV | 20.8
EAEEAAPQLPSRSSA | 1

target: SpHse1; assay: as above
Summary of the method: as §1

Binder | SPOT peptide array binding signal intensity
APERAVPILPPRNNV | 2.5
EAEEAAPQLPSRSSA | 0.5

target: SpLsb1; assay: as above
Summary of the method: as §1

Binder | SPOT peptide array binding signal intensity
APERAVPILPPRNNV | 83.8
EAEEAAPQLPSRSSA | 4.25

target: SpLsb4; assay: as above
Summary of the method: as §1

Binder | SPOT peptide array binding signal intensity
APERAVPILPPRNNV | 3550
EAEEAAPQLPSRSSA | 6420

target: SpMyo1; assay: as above
Summary of the method: as §1

Binder | SPOT peptide array binding signal intensity
APERAVPILPPRNNV | 926
EAEEAAPQLPSRSSA | ≤ 0

target: SpNbp2; assay: as above
Summary of the method: as §1

Binder | SPOT peptide array binding signal intensity
APERAVPILPPRNNV | ≤ 0
EAEEAAPQLPSRSSA | ≤ 0

target: SpPex13; assay: as above
Summary of the method: as §1

Binder | SPOT peptide array binding signal intensity
APERAVPILPPRNNV | 2
EAEEAAPQLPSRSSA | 0.5

target: SpRvs167; assay: as above
Summary of the method: as §1

Binder | SPOT peptide array binding signal intensity
APERAVPILPPRNNV | 1250
EAEEAAPQLPSRSSA | 2390

target: SpSla1-D1-D2; assay: as above
Summary of the method: as §1

Binder | SPOT peptide array binding signal intensity
APERAVPILPPRNNV | ≤ 0
EAEEAAPQLPSRSSA | 2

target: SpSla1-D3; assay: as above
Summary of the method: as §1

Binder | SPOT peptide array binding signal intensity
APERAVPILPPRNNV | ≤ 0
EAEEAAPQLPSRSSA | 1

target: AgAbp1; assay: as above
Summary of the method: as §1

Binder | SPOT peptide array binding signal intensity
EAEEAAPQLPSRSSA | 7

target: AgBbc1; assay: as above
Summary of the method: as §1

Binder | SPOT peptide array binding signal intensity
EAEEAAPQLPSRSSA | ≤ 0

target: AgBem1-D1; assay: as above
Summary of the method: as §1

Binder | SPOT peptide array binding signal intensity
EAEEAAPQLPSRSSA | ≤ 0

target: AgBzz1-D1; assay: as above
Summary of the method: as §1

Binder | SPOT peptide array binding signal intensity
EAEEAAPQLPSRSSA | 8.5

target: AgBzz1-D2; assay: as above
Summary of the method: as §1

Binder | SPOT peptide array binding signal intensity
EAEEAAPQLPSRSSA | 8.5

target: AgCyk3; assay: as above
Summary of the method: as §1

Binder | SPOT peptide array binding signal intensity
EAEEAAPQLPSRSSA | ≤ 0

target: AgFus1; assay: as above
Summary of the method: as §1

Binder | SPOT peptide array binding signal intensity
EAEEAAPQLPSRSSA | 8

target: AgHof1; assay: as above
Summary of the method: as §1

Binder | SPOT peptide array binding signal intensity
EAEEAAPQLPSRSSA | 0.5

target: AgHse1; assay: as above
Summary of the method: as §1

Binder | SPOT peptide array binding signal intensity
EAEEAAPQLPSRSSA | 3.5

target: AgLsb1; assay: as above
Summary of the method: as §1

Binder | SPOT peptide array binding signal intensity
EAEEAAPQLPSRSSA | 16

target: AgLsb4; assay: as above
Summary of the method: as §1

Binder | SPOT peptide array binding signal intensity
EAEEAAPQLPSRSSA | 3510

target: AgMyo5; assay: as above
Summary of the method: as §1

Binder | SPOT peptide array binding signal intensity
EAEEAAPQLPSRSSA | ≤ 0

target: AgNbp2; assay: as above
Summary of the method: as §1

Binder | SPOT peptide array binding signal intensity
EAEEAAPQLPSRSSA | ≤ 0

target: AgRvs167; assay: as above
Summary of the method: as §1

Binder | SPOT peptide array binding signal intensity
EAEEAAPQLPSRSSA | 11.3

target: AgSho1; assay: as above
Summary of the method: as §1

Binder | SPOT peptide array binding signal intensity
EAEEAAPQLPSRSSA | ≤ 0

target: AgSla1-D1-D2; assay: as above
Summary of the method: as §1

Binder | SPOT peptide array binding signal intensity
EAEEAAPQLPSRSSA | ≤ 0

target: AgSla1-D3; assay: as above
Summary of the method: as §1

Binder | SPOT peptide array binding signal intensity
EAEEAAPQLPSRSSA | 2

target: CaAbp1-D1; assay: as above
Summary of the method: as §1

Binder | SPOT peptide array binding signal intensity
EAEEAAPQLPSRSSA | ≤ 0

target: CaAbp1-D2; assay: as above
Summary of the method: as §1

Binder | SPOT peptide array binding signal intensity
EAEEAAPQLPSRSSA | ≤ 0

target: CaBbc1; assay: as above
Summary of the method: as §1

Binder | SPOT peptide array binding signal intensity
EAEEAAPQLPSRSSA | ≤ 0

target: CaBem1-D1; assay: as above
Summary of the method: as §1

Binder | SPOT peptide array binding signal intensity
EAEEAAPQLPSRSSA | ≤ 0

target: CaBzz1-D1; assay: as above
Summary of the method: as §1

Binder | SPOT peptide array binding signal intensity
EAEEAAPQLPSRSSA | 1

target: CaBzz1-D2; assay: as above
Summary of the method: as §1

Binder | SPOT peptide array binding signal intensity
EAEEAAPQLPSRSSA | 3.25

target: CaCyk3; assay: as above
Summary of the method: as §1

Binder | SPOT peptide array binding signal intensity
EAEEAAPQLPSRSSA | ≤ 0

target: CaFus1; assay: as above
Summary of the method: as §1

Binder | SPOT peptide array binding signal intensity
EAEEAAPQLPSRSSA | 5

target: CaHof1; assay: as above
Summary of the method: as §1

Binder | SPOT peptide array binding signal intensity
EAEEAAPQLPSRSSA | 0.25

target: CaHse1; assay: as above
Summary of the method: as §1

Binder | SPOT peptide array binding signal intensity
EAEEAAPQLPSRSSA | 6.75

target: CaLsb1; assay: as above
Summary of the method: as §1

Binder | SPOT peptide array binding signal intensity
EAEEAAPQLPSRSSA | 1.75

target: CaLsb4; assay: as above
Summary of the method: as §1

Binder | SPOT peptide array binding signal intensity
EAEEAAPQLPSRSSA | 6000

target: CaMyo5; assay: as above
Summary of the method: as §1

Binder | SPOT peptide array binding signal intensity
EAEEAAPQLPSRSSA | 1

target: CaNbp2; assay: as above
Summary of the method: as §1

Binder | SPOT peptide array binding signal intensity
EAEEAAPQLPSRSSA | ≤ 0

target: CaRvs167; assay: as above
Summary of the method: as §1

Binder | SPOT peptide array binding signal intensity
EAEEAAPQLPSRSSA | 340

target: CaRvs167-3; assay: as above
Summary of the method: as §1

Binder | SPOT peptide array binding signal intensity
EAEEAAPQLPSRSSA | 6.25

target: CaSho1; assay: as above
Summary of the method: as §1

Binder | SPOT peptide array binding signal intensity
EAEEAAPQLPSRSSA | ≤ 0

target: CaSla1-D1-D2; assay: as above
Summary of the method: as §1

Binder | SPOT peptide array binding signal intensity
EAEEAAPQLPSRSSA | ≤ 0

target: CaSla1-D3; assay: as above
Summary of the method: as §1

Binder | SPOT peptide array binding signal intensity
EAEEAAPQLPSRSSA | ≤ 0

target: ScAbp1; assay: as above
Summary of the method: as §1

Binder | SPOT peptide array binding signal intensity
EAEEAAPQLPSRSSA | 6

target: ScBbc1; assay: as above
Summary of the method: as §1

Binder | SPOT peptide array binding signal intensity
EAEEAAPQLPSRSSA | ≤ 0

target: ScBem1-D1; assay: as above
Summary of the method: as §1

Binder | SPOT peptide array binding signal intensity
EAEEAAPQLPSRSSA | ≤ 0

target: ScBzz1-D1; assay: as above
Summary of the method: as §1

Binder | SPOT peptide array binding signal intensity
EAEEAAPQLPSRSSA | 9

target: ScBzz1-D2; assay: as above
Summary of the method: as §1

Binder | SPOT peptide array binding signal intensity
EAEEAAPQLPSRSSA | 10

target: ScCyk3; assay: as above
Summary of the method: as §1

Binder | SPOT peptide array binding signal intensity
EAEEAAPQLPSRSSA | 1

target: ScFus1; assay: as above
Summary of the method: as §1

Binder | SPOT peptide array binding signal intensity
EAEEAAPQLPSRSSA | ≤ 0

target: ScHof1; assay: as above
Summary of the method: as §1

Binder | SPOT peptide array binding signal intensity
EAEEAAPQLPSRSSA | 4.25

target: ScHse1; assay: as above
Summary of the method: as §1

Binder | SPOT peptide array binding signal intensity
EAEEAAPQLPSRSSA | ≤ 0

target: ScLsb1; assay: as above
Summary of the method: as §1

Binder | SPOT peptide array binding signal intensity
EAEEAAPQLPSRSSA | 283

target: ScLsb2; assay: as above
Summary of the method: as §1

Binder | SPOT peptide array binding signal intensity
EAEEAAPQLPSRSSA | 12.5

target: ScLsb3; assay: as above
Summary of the method: as §1

Binder | SPOT peptide array binding signal intensity
EAEEAAPQLPSRSSA | 7150

target: ScLsb4; assay: as above
Summary of the method: as §1

Binder | SPOT peptide array binding signal intensity
EAEEAAPQLPSRSSA | 3370

target: ScMyo3; assay: as above
Summary of the method: as §1

Binder | SPOT peptide array binding signal intensity
EAEEAAPQLPSRSSA | ≤ 0

target: ScMyo5; assay: as above
Summary of the method: as §1

Binder | SPOT peptide array binding signal intensity
EAEEAAPQLPSRSSA | ≤ 0

target: ScNbp2; assay: as above
Summary of the method: as §1

Binder | SPOT peptide array binding signal intensity
EAEEAAPQLPSRSSA | ≤ 0

target: ScPex13; assay: as above
Summary of the method: as §1

Binder | SPOT peptide array binding signal intensity
EAEEAAPQLPSRSSA | 128

target: ScRvs167; assay: as above
Summary of the method: as §1

Binder | SPOT peptide array binding signal intensity
EAEEAAPQLPSRSSA | 1500

target: ScSho1; assay: as above
Summary of the method: as §1

Binder | SPOT peptide array binding signal intensity
EAEEAAPQLPSRSSA | ≤ 0

target: ScSla1-D1-D2; assay: as above
Summary of the method: as §1

Binder | SPOT peptide array binding signal intensity
EAEEAAPQLPSRSSA | 7

target: ScSla1-D3; assay: as above
Summary of the method: as §1

Binder | SPOT peptide array binding signal intensity
EAEEAAPQLPSRSSA | 0.75

target: SpAbp1-D1; assay: as above
Summary of the method: as §1

Binder | SPOT peptide array binding signal intensity
EAEEAAPQLPSRSSA | ≤ 0

target: SpBbc1; assay: as above
Summary of the method: as §1

Binder | SPOT peptide array binding signal intensity
EAEEAAPQLPSRSSA | ≤ 0

target: SpBzz1-D1; assay: as above
Summary of the method: as §1

Binder | SPOT peptide array binding signal intensity
EAEEAAPQLPSRSSA | ≤ 0
